# Records with an inconclusive call do not appear. Where a call stands in place of a potency, no number is given. Calls of active or inactive are those of the source. Calls come from the whole dose curve; as a rule, active = well fitted cell-killing curve with a large enough effect; inconclusive = small, poorly fitted or top-dose-only effect, or effect the other way; inactive = no such curve, though single readings can be large or run the other way.
# Tests used:
# [1] = Quantitative High-Throughput drug screen in 47 multiple myeloma cell lines against the NCATS MIPE library collection: MM1R_ATCC cell viability assay (AID 1918981); details: MM1R multiple myeloma cells, CellTiter-Glo viability, 48 h; series mostly up to 45.8 µM; note: nearly all actives have a fitted effect of over 35% in size; note: potency is the fitted concentration of half-maximal effect
# Method in brief: (§1)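 ATP-based CellTiter-Glo luminescence after 48 h drug exposure (37 °C, 5% CO2) of 500 myeloma cells per well. DMSO-only wells set 100% viability, media-only wells 0%; MIPE 4.0 library added by pin tool.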
# [2] = Quantitative High-Throughput drug screen in 47 multiple myeloma cell lines against the NCATS MIPE library collection: LP1_DSMZ cell viability assay (AID 1918982); details: LP1 myeloma viability, CellTiter-Glo ATP luminescence, 48 h; series mostly up to 45.8 µM; note: nearly all actives have a fitted effect of over 35% in size; note: potency is the fitted concentration of half-maximal effect
# Method in brief: as §1
# [3] = Quantitative High-Throughput drug screen in 47 multiple myeloma cell lines against the NCATS MIPE library collection: KMS28PE_JCRB cell viability assay (AID 1918983); details: KMS28PE multiple myeloma viability, CellTiter-Glo ATP, 48 h; series mostly up to 45.8 µM; note: nearly all actives have a fitted effect of over 35% in size; note: potency is the fitted concentration of half-maximal effect
# Method in brief: as §1
# [4] = Quantitative High-Throughput drug screen in 47 multiple myeloma cell lines against the NCATS MIPE library collection: L363_DSMZ cell viability assay (AID 1918984); details: L363 myeloma viability, CellTiter-Glo ATP luminescence, 48 h; series mostly up to 45.8 µM; note: nearly all actives have a fitted effect of over 40% in size; note: potency is the fitted concentration of half-maximal effect
# Method in brief: as §1
# [5] = Quantitative High-Throughput drug screen in 47 multiple myeloma cell lines against the NCATS MIPE library collection: OCIMY7_PLB cell viability assay (AID 1918987); details: OCI-MY7 myeloma viability, CellTiter-Glo ATP, 48 h; series mostly up to 45.8 µM; note: nearly all actives have a fitted effect of over 65% in size; note: potency is the fitted concentration of half-maximal effect
# Method in brief: as §1
# [6] = Quantitative High-Throughput drug screen in 47 multiple myeloma cell lines against the NCATS MIPE library collection: OCIMY5_PLB cell viability assay (AID 1918988); details: OCI-MY5 myeloma viability, ATP luminescence, 48 h; series mostly up to 45.8 µM; note: nearly all actives have a fitted effect of over 65% in size; note: potency is the fitted concentration of half-maximal effect
# Method in brief: as §1
# [7] = Quantitative High-Throughput drug screen in 47 multiple myeloma cell lines against the NCATS MIPE library collection: KMS34_JCRB cell viability assay (AID 1918985); details: KMS34 myeloma viability, CellTiter-Glo ATP luminescence, 48 h; series mostly up to 45.8 µM; note: nearly all actives have a fitted effect of over 40% in size; note: potency is the fitted concentration of half-maximal effect
# Method in brief: as §1
# [8] = Quantitative High-Throughput drug screen in 47 multiple myeloma cell lines against the NCATS MIPE library collection: MM1S_ATCC cell viability assay (AID 1918980); details: MM1S myeloma viability, CellTiter-Glo ATP luminescence, 48 h; series mostly up to 45.8 µM; note: nearly all actives have a fitted effect of over 45% in size; note: potency is the fitted concentration of half-maximal effect
# Method in brief: as §1
# [9] = Quantitative High-Throughput drug screen in 47 multiple myeloma cell lines against the NCATS MIPE library collection: OCIMY1_PLB cell viability assay (AID 1918979); details: OCI-MY1 myeloma viability, CellTiter-Glo ATP, 48 h; series mostly up to 45.8 µM; note: nearly all actives have a fitted effect of over 35% in size
# Method in brief: as §1
smiles,measurement,setting,value
S=c1nc[nH]c2nc[nH]c12,Potency,[1],7.43 µM (active)
same,Potency,[2],10.5 µM (active)
O=C(CCc1ccc(O)cc1)c1c(O)cc(O)cc1O,Potency,[1],0.148 µM (active)
same,Potency,[3],0.935 µM (active)
same,Potency,[4],0.935 µM (active)
same,Potency,[5],0.148 µM (active)
same,Potency,[6],0.132 µM (active)
Cc1c(C(=O)NN2CCCCC2)nn(-c2ccc(Cl)cc2Cl)c1-c1ccc(Cl)cc1,Potency,[7],inactive
same,Potency,[5],16.6 µM (active)
CCC[C@@H]1C[C@@H](C(=O)N[C@@H]([C@H]2O[C@H](SC)[C@H](O)[C@@H](O)[C@H]2O)[C@@H](C)O)N(C)C1,Potency,[8],inactive
same,Potency,[1],inactive
same,Potency,[2],inactive
same,Potency,[3],inactive
Cc1nccn1CC1CCc2c(c3ccccc3n2C)C1=O (stereo unspecified),Potency,[8],26.4 µM (active)
same,Potency,[1],inactive
same,Potency,[3],20.9 µM (active)
O=C1NC(=O)C(c2ccccc2[N+](=O)[O-])=C1Nc1ccc(O)c(Cl)c1,Potency,[9],inactive
same,Potency,[2],inactive
same,Potency,[4],inactive
O=C(O)c1cc(=O)c2c(OCC(O)COc3cccc4oc(C(=O)O)cc(=O)c34)cccc2o1,Potency,[1],inactive
same,Potency,[2],inactive
same,Potency,[3],inactive
same,Potency,[5],inactive
Cc1nc(Nc2ncc(C(=O)Nc3c(C)cccc3Cl)s2)cc(N2CCN(CCO)CC2)n1,Potency,[4],1.32 µM (active)
same,Potency,[7],0.59 µM (active)
same,Potency,[6],0.743 µM (active)
Oc1ccc(-c2nc(-c3ccc(F)cc3)c(-c3ccncc3)[nH]2)cc1,Potency,[8],16.6 µM (active)
same,Potency,[5],9.35 µM (active)
same,Potency,[6],16.6 µM (active)
Clc1ccc(C(Cn2ccnc2)OCc2ccsc2Cl)c(Cl)c1 (stereo unspecified),Potency,[7],inactive
same,Potency,[6],26.4 µM (active)
CN(C)C(=O)[C@H](O)[C@H](Cc1ccccc1)NC(=O)c1cc2cc(Cl)ccc2[nH]1,Potency,[8],18.7 µM (active)
same,Potency,[1],13.2 µM (active)
same,Potency,[4],2.64 µM (active)
same,Potency,[7],0.935 µM (active)
same,Potency,[5],2.96 µM (active)
same,Potency,[6],13.2 µM (active)
CCOC(=O)C(C)Oc1cccc2c(=O)n(CC(=O)Nc3ccc4c(c3)OCCO4)ccc12 (stereo unspecified),Potency,[9],inactive
same,Potency,[4],9.35 µM (active)
same,Potency,[7],inactive
same,Potency,[5],inactive
C[C@H](Cn1cnc2c(N)ncnc21)OCP(=O)(O)O,Potency,[1],inactive
same,Potency,[4],inactive
same,Potency,[7],inactive
same,Potency,[6],inactive
Cc1cccc(CN2CCN(C(c3ccccc3)c3ccc(Cl)cc3)CC2)c1 (stereo unspecified),Potency,[8],20.9 µM (active)
same,Potency,[5],9.35 µM (active)
same,Potency,[6],20.9 µM (active)
C[C@@H](N)C1CCC(C(=O)Nc2ccncc2)CC1 (stereo partly specified),Potency,[8],inactive
same,Potency,[1],inactive
same,Potency,[2],inactive
same,Potency,[7],inactive
same,Potency,[5],11.8 µM (active)
same,Potency,[6],11.8 µM (active)
O=C(OC1C[C@H]2CC[C@@H](C1)[N+]21CCCC1)C(O)(c1ccccc1)c1ccccc1 (stereo partly specified),Potency,[8],inactive
same,Potency,[1],inactive
same,Potency,[2],inactive
same,Potency,[3],inactive
same,Potency,[4],inactive
same,Potency,[5],inactive
same,Potency,[6],inactive
Nc1ccn([C@@H]2O[C@H](CO)[C@@H](O)C2O)c(=O)n1 (stereo partly specified),Potency,[1],inactive
same,Potency,[3],inactive
same,Potency,[5],inactive
Cc1ccc(Nc2nccc(N(C)c3ccc4c(C)n(C)nc4c3)n2)cc1S(N)(=O)=O,Potency,[4],11.8 µM (active)
same,Potency,[5],18.7 µM (active)
same,Potency,[6],16.6 µM (active)
CCOc1cc(CC(=O)N[C@@H](CC(C)C)c2ccccc2N2CCCCC2)ccc1C(=O)O,Potency,[9],inactive
same,Potency,[2],inactive
same,Potency,[3],inactive
same,Potency,[7],inactive
C[C@]12CCC(=O)C=C1CC[C@@H]1[C@H]2[C@@H](O)C[C@@]2(C)[C@H]1CC[C@]2(O)C(=O)CO,Potency,[9],inactive
same,Potency,[2],inactive
same,Potency,[3],inactive
same,Potency,[4],inactive
same,Potency,[6],inactive
CC(C)c1nc(CN(C)C(=O)N[C@H](C(=O)N[C@@H](Cc2ccccc2)C[C@H](O)[C@H](Cc2ccccc2)NC(=O)OCc2cncs2)C(C)C)cs1,Potency,[2],16.6 µM (active)
same,Potency,[4],inactive
same,Potency,[7],16.6 µM (active)
same,Potency,[5],20.9 µM (active)
CCOC(=O)C1=C(O)C(=O)N(Cc2ccccc2)C1,Potency,[9],inactive
same,Potency,[3],inactive
COc1cc(Nc2c(C#N)cnc3cc(OCCCN4CCN(C)CC4)c(OC)cc23)c(Cl)cc1Cl,Potency,[8],29.6 µM (active)
same,Potency,[1],18.7 µM (active)
same,Potency,[3],18.7 µM (active)
same,Potency,[4],1.66 µM (active)
same,Potency,[7],16.6 µM (active)
same,Potency,[5],0.743 µM (active)
same,Potency,[6],18.7 µM (active)
Cc1cccc(C)c1OCC(=O)N[C@@H](Cc1ccccc1)[C@@H](O)C[C@H](Cc1ccccc1)NC(=O)[C@H](C(C)C)N1CCCNC1=O,Potency,[8],20.9 µM (active)
same,Potency,[3],20.9 µM (active)
same,Potency,[5],11.8 µM (active)
same,Potency,[6],inactive
COCCCN1CCC(NC(=O)c2cc(Cl)c(N)c3c2OCC3)CC1,Potency,[3],inactive
same,Potency,[4],20.9 µM (active)
same,Potency,[7],inactive
Cc1ccc(S(=O)(=O)NC(=O)NN2CC3CCCC3C2)cc1 (stereo unspecified),Potency,[8],20.9 µM (active)
same,Potency,[5],20.9 µM (active)
CCCc1cc(=O)[nH]c(=S)[nH]1,Potency,[8],2.64 µM (active)
same,Potency,[2],inactive
same,Potency,[3],inactive
same,Potency,[7],inactive
same,Potency,[5],inactive
same,Potency,[6],inactive
Nc1cccc2c1CN(C1CCC(=O)NC1=O)C2=O (stereo unspecified),Potency,[3],0.171 µM (active)
same,Potency,[7],inactive
same,Potency,[5],0.0382 µM (active)
same,Potency,[6],inactive
Clc1ccc(C(Cn2ccnc2)OCc2c(Cl)cccc2Cl)c(Cl)c1 (stereo unspecified),Potency,[4],18.7 µM (active)
same,Potency,[5],29.6 µM (active)
Nc1nc(Cl)nc2c1ncn2[C@H]1C[C@H](O)[C@@H](CO)O1,Potency,[8],0.59 µM (active)
same,Potency,[1],0.264 µM (active)
same,Potency,[2],inactive
same,Potency,[5],0.001 µM (active)
CCCS(=O)c1ccc2nc(NC(=O)OC)[nH]c2c1 (stereo unspecified),Potency,[2],16.6 µM (active)
same,Potency,[6],16.6 µM (active)
Cc1cc(O)c2c(c1)C(=O)c1cc(O)cc(O)c1C2=O,Potency,[9],inactive
same,Potency,[3],10.5 µM (active)
same,Potency,[4],inactive
same,Potency,[7],inactive
same,Potency,[5],inactive
Cc1cc(=O)c2c(O)c3c(O)cc(=O)c4c3c3c(cc(O)c1c23)C(C)(C)C=4O,Potency,[1],4.18 µM (active)
same,Potency,[2],5.9 µM (active)
same,Potency,[3],6.62 µM (active)
same,Potency,[4],0.743 µM (active)
same,Potency,[7],13.2 µM (active)
same,Potency,[6],8.33 µM (active)
Nc1nc(OCc2ccccc2)c2[nH]cnc2n1,Potency,[8],14.8 µM (active)
same,Potency,[1],inactive
same,Potency,[2],inactive
same,Potency,[3],inactive
N=C(N)c1ccc2cc(OC(=O)c3ccc(N=C(N)N)cc3)ccc2c1,Potency,[8],inactive
same,Potency,[1],inactive
same,Potency,[2],inactive
same,Potency,[7],6.62 µM (active)
same,Potency,[6],18.7 µM (active)

# Source: PubChem BioAssay (NCATS)
